Hits are enriched below; roughly 11% of the tested compounds scored in any of these assays.
Sfp PPTase inh: blocks B. subtilis Sfp PPTase activity | 310,000 tested, 3.5% active | Biochemical Sfp PPTase activity, qHTS | Potency, µM, for the others: largest response in the series, negative = inhibition, hits mostly inhibitors;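 also: the enzyme is Sfp with the accession as filed and its product quenches rhodamine fluorescence; potency is read from the fitted curve at half-maximal effect; 0% = enzyme reaction without inhibitor and -100% = no enzyme wells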
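After 15 min at room temperature with compound, 15 nM Sfp received 5 uM rhodamine-CoA plus 12.5 uM BHQ-2-ybbR (50 mM Hepes pH 7.6, 10 mM MgCl2). Rate came from the fluorescence difference over 30 min, ex 525/em 598 nm.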
Tau ThT inhib: blocks human tau fibril formation measured by thioflavin T; 270,000 tested, 2.1% active; recombinant tau K18 P301L, heparin-induced fibrillization, ThT fluorescence; Potency, µM (doses to about 57.4 µM), for inactives: at the highest dose activity, negative = inhibition, most hits filed as inhibitors; P10636; AID 1460; also: potency is read from the fitted curve at half-maximal effect; nearly all actives have a fitted effect of over 55% in size
Target sequence (P10636 561-689 P618L limits assumed): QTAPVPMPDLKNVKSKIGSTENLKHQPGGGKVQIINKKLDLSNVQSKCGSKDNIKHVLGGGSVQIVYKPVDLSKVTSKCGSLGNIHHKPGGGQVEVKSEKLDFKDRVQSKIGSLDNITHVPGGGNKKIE
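In this qHTS, human K18 P301L tau is incubated with compound and heparin for 6 hr at 37 C, and Thioflavin T fluorescence then reports fibril load.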
Coupling enz: coupling enzyme interference in Giardia aldolase counter-screen; coupling enzyme system counterscreen, AmpLite Red fluorescence; AID 2472; 290,000 tested, 0.67% active; activity change, negative = inhibition, % at 58.2 µM, hits read low; in the data active = activity change below about -30%
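Counterscreen lacking aldolase: glyceraldehyde-3-phosphate coupling-enzyme reagent preincubated 10 min at RT with compound (at 57.5 uM final), then substrate/coupling system with AmpLite Red added; fluorescence read at 525/598 nm after 20 min RT.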
Tau FP inhib: tau fibrillization inhibition (FP); 280,000 tested, 0.39% active; P10636; K18 P301L tau heparin fibrillization, Alexa594 FP, 6 h; Potency, µM (series often up to 57.7 µM), for inactives: top-dose activity, negative = inhibition, usual class: inhibitors; also: potency is read from the fitted curve at half-maximal effect; nearly all actives have a fitted effect of over 55% in size
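Human tau K18 […] P301L fragment, 15 uM unlabeled plus 0.24 uM Alexa 594-labeled tau (final), with compound and 20 uM heparin in 100 mM sodium acetate pH 7; 6 hr at 37 C, then Alexa 594 FP read.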
Tau fluor cs: counter-screen for tau fibril formation inhibitors | tau K18 P301L (four-repeat tau fragment) Alexa594 fluorescence, heparin fibrillization | Potency, µM (doses to about 57.7 µM), for the others: at the highest dose activity change, negative = decrease | 280,000 tested, 0.93% active; also: potency is read from the fitted curve at half-maximal effect; nearly all actives have a fitted effect of over 55% in size
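Human K18 P301L tau (15 uM unlabeled plus 0.24 uM Alexa 594-labeled, final) in 100 mM sodium acetate pH 7 was mixed with compound and 20 uM heparin and incubated 6 hr at 37 C.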
G9a inh: G9a (human) methyltransferase inhibition; Potency, µM (titrated, usually from 102 µM), without a hit: top-dose activity, negative = inhibition, actives largely listed as inhibitors; 350,000 tested, 8.8% active; Q96KQ7; G9a H3K9 monomethylation, AlphaScreen, 2 h; also: potency is read from the fitted curve at half-maximal effect; nearly all actives have a fitted effect of over 75% in size
Target sequence (Q96KQ7 913-1193 limits assumed): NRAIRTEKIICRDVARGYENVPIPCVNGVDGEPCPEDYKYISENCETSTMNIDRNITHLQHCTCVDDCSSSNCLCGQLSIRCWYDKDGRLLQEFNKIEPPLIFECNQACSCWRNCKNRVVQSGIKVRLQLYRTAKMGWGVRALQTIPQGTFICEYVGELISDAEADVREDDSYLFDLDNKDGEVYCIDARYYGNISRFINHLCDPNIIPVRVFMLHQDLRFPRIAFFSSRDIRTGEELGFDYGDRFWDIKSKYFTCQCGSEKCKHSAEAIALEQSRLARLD
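Using a bead-based AlphaScreen, monomethylated H3K9 product from 2 h room-temperature reactions (G9a 20 nM, peptide 500 nM, SAM 20 uM) was detected with 0.5 ug/mL rabbit anti-H3K9me1 antibody.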
* hit, by the source's call; ? = inconclusive; . = no result shown; [ ] = another dose, or the depositor's remark. Unless noted, calls follow the shape of the dose curve; as a rule, active = well fitted curve in the direction sought with a large enough effect; inconclusive = small, poorly fitted or top-dose-only effect, or another doubt; inactive = no such curve, though single readings can be large; an effect the other way counts as inactive or inconclusive. Unless noted, % is scaled to controls: 0 for no effect and ±100 for the full control effect.

SMILES | Sfp PPTase inh | Tau ThT inhib | Coupling enz | Tau FP inhib | Tau fluor cs | G9a inh
CCOC(=O)c1ccc(NC(=O)CNC(=O)C23CC4CC(CC(C4)C2)C3)cc1 | 15% | 10% | 0 | 0% | -4% | -3%[59 µM]
COc1ccc2c(c1)O/C(=C\c1sccc1C)C2=O | 45µM* | ? | 0 | 1% | -27% | -4%
O=S(=O)(c1ccc(S(=O)(=O)N2CCCC2)cc1)N1CCCCC1 | 2% | . | -3 | . | . | -21%
Cc1ccccc1Cc1c(C)nc2nc(SCC(=O)NCCc3ccc(Cl)cc3)nn2c1C | . | -13% | . | 9% | -13% | -31%[59 µM]
C=CCOC(=O)C(C(C)=O)C(NC(=O)OC)c1cccc(C(F)(F)F)c1 (stereo not drawn) | 11% | -1%[11.5 µM] | -1 | -6%[11.6 µM] | -4%[11.6 µM] | .
O=C(C[n+]1cc(Br)cc2ccccc21)c1ccccc1 | -7% | . | 2 | . | . | 45µM*
CNc1ccc(C(=O)N2CCN(S(=O)(=O)c3ccc4c(c3)OCCCO4)CC2)cc1[N+](=O)[O-] | 5% | . | 2 | . | . | -26%
O=C(O)c1cc(-n2c(/C=C\c3ccc(F)cc3)nc3ccccc3c2=O)ccc1Cl | . | 0% | . | 4% | 3% | -4%[59 µM]
N#Cc1ccc(C(=O)Nc2ccc3ccccc3c2)cc1 | 8% | . | 0 | . | . | 45µM*
O=C(CCCn1c(=S)[nH]c2ccsc2c1=O)Nc1ccc2c(c1)OCCO2 | ? | -15% | -1 | -3% | -11% | 3.5µM*
CCOc1ccccc1CNC(=O)CCc1cn(C)c2ccccc12 | -2% | -3% | 0 | 11% | -4% | -19%
O=[N+]([O-])c1ccc(-c2cc(-c3ccncc3)nc3ccc4ccccc4c23)cc1 | -4% | -7% | 3 | 1% | -6% | 45µM*
COc1ccc(Oc2ncc3nc(-c4ccccc4)c(=O)n(Cc4cccs4)c3n2)cc1 | 6% | . | 3 | . | . | 9%[12.7 µM]
COc1ccccc1Nc1c2c(nc3ccc(NC(=O)c4ccc(OC)c(OC)c4)cc13)CCCC2 | . | 25µM* | . | -17% | ? | 14µM*
CN(c1ccccc1C(=O)Nc1ccc2c(c1)n(C)c(=O)n2C)S(C)(=O)=O | 14% | . | 0 | . | . | 1%
COc1ccc(C)cc1NC(=O)C1CCC(CNS(=O)(=O)c2ccc3c(c2)CCCC(=O)N3)CC1 (stereo not drawn) | . | -2% | . | 3% | -9% | -2%[59 µM]
COc1cccc(-c2c(C#N)c(N)nc3c2c(C)nn3-c2ccccc2)c1O | -5% | . | -4 | . | . | 6%
O=[N+]([O-])c1ccc(Cl)c(/C=N/N2CCN(Cc3ccc(Cl)cc3)CC2)c1 | -3% | -7% | 3 | 0% | -28% | 10µM*
CCOc1ccc2nc(N3CCCC(C(=O)N4CCN(CC)CC4)C3)sc2c1 (stereo not drawn) | ? | -6% | -9 | 0% | -6% | 7.9µM*
CCC(CC)c1nn2c(=O)cc(COc3ccc(NC(=O)c4ccc(Cl)cc4)cc3)nc2s1 | . | ? | . | -15% | -6% | 8%[59 µM]
CC(=O)N1c2ccccc2C(=O)C1N1CCN(c2ccc(Cl)cc2)CC1 (stereo not drawn) | . | ? | . | 7% | -26% | -48%[59 µM]
COc1ccc(C(=O)Nc2ccccc2C(=O)NC(C)C)cc1OC | 25% | -3% | 3 | -4% | -3% | 6%[59 µM]
COc1ccccc1NC1=C(NC(C)=O)C(=O)c2ccccc2C1=O | -97% | 20µM* | -56* | ? | -29% | 7.9µM*
Cc1cccc(C(=O)Oc2ccc(/C=N/O)cc2)c1 | -11% | -20% | -2 | -15% | -20% | 10µM*
COc1ccc(N2CCN(C(c3ccccc3OC)c3nnnn3C3CCCC3)CC2)cc1 (stereo not drawn) | 4% | -17% | -6 | 6% | -16% | 16µM*
SMILES | Sfp PPTase inh | Tau ThT inhib | Coupling enz | Tau FP inhib | Tau fluor cs | G9a inh
COc1cccc(NC(=S)NC(=O)/C=C/c2ccco2)c1 | -13% | . | 1 | . | . | 45µM*
Cc1csc(SCC(=O)NCCc2ccc(Cl)cc2Cl)n1 | 15% | -2% | 3 | 5% | -1% | -17%
O=C(NC(=S)Nc1ccc(F)cc1)c1ccc2c(c1)OCCO2 | 2% | 1% | -2 | ? | -17% | ?
CCCCn1c(=O)c2oc3ccccc3c2n(Cc2cccc(F)c2)c1=O | . | 7% | . | -6% | -5% | 2%[59 µM]
CCCc1nnc(NC(=O)Cc2coc3ccc(C(C)C)cc23)s1 | . | 3% | . | -7% | -3% | -3%[59 µM]
Cc1ccc(N2CSC3=C(C#N)C(c4cccs4)CC(=O)N3C2)cc1 (stereo not drawn) | 1.4µM* | ? | -28 | ? | -20% | 1.4µM*
CCCCn1cc(S(=O)(=O)c2ccc(C)cc2)c(=O)c2cc(F)c(N3CCCCC3)cc21 | . | 1% | . | 2% | 3% | -9%[59 µM]
COc1ccccc1NC(=O)CCN1CCN(C)CC1 | 8% | 13% | 1 | 4% | 7% | 50µM*
COc1ccc(C2Nc3cccc4cccc(c34)N2)cc1Br | -16% | . | -3 | . | . | 35µM*
O=C(Nc1ccc(F)cc1)Nc1csc2c1CCCC2 | . | ? | . | -16% | 7.1µM*[quencher] | -1%[59 µM]
COc1ccc(CCNC(=O)CCn2c(=O)c3ccccc3n(CC(=O)Nc3ccccc3F)c2=O)cc1OC | . | -4% | . | -9% | -7% | -28%[59 µM]
CCOC(=O)c1ccc(NC(=O)c2c(C)nn(-c3ccc(F)cc3)c2-n2cccc2)cc1 | . | 8% | . | -9% | 2% | 9%[59 µM]
COc1ccc(Cn2ccc3nc(C)c(C(=O)N4CCN(c5cc(C)ccc5C)CC4)cc3c2=O)cc1 | . | ? | . | 4% | -8% | -2%[59 µM]
CC(=O)Nc1ccc(C2Sc3ccccc3NC3=C2C(=O)c2ccccc23)cc1 (stereo not drawn) | . | ? | . | ? | 11µM*[quencher] | 18µM*
COc1ccc(N2C(=O)C(F)(F)C2c2ccc(C)cc2)cc1OC (stereo not drawn) | 7% | -3% | 3 | -7% | -15% | 18%
O=C(CNCCCO)Nc1cc(C(F)(F)F)cc(NC(=O)CNCCCO)c1Cl | 5% | -1% | 3 | -5% | 6% | 11µM*
O=C1CSC(=S)N1N=C1CCCCCC1 | 18µM* | -3% | 0 | 6% | -5% | ?
O=C(Nc1ccccc1N1CCOCC1)c1cc2c(s1)CCCCC2 | -12% | -9% | 1 | 4% | -10% | 9%
COc1ccc(-c2csc(=NCCO)n2-c2ccccc2)cc1 | -7% | . | 0 | . | . | 50µM*
CN=c1scc(-c2ccccc2F)n1/N=C/c1ccc[nH]1 | -7% | ? | -1 | 8% | ? | 18µM*
